Source: PubChem BioAssay (NCATS)
Results filed as inconclusive are left out. Activity calls are given as the source filed them. Calls follow the shape of the dose curve; as a rule, active = well fitted inhibition curve with a large enough effect; inconclusive = small, poorly fitted or top-dose-only effect; inactive = flat fitted curve, though single readings scatter.

The compounds below were run against Lysine-specific demethylase 5B (Homo sapiens) (UniProt Q9UGL1) (assay: Optimization screen for KDM5B Histone Demethylases FDH coupled qHTS against the LOPAC library (AID 1347166; also: 0% is about no effect)). Details: KDM5B demethylation, FDH-coupled NADH fluorescence (FDH is formaldehyde dehydrogenase); series mostly up to 57.5 µM; activity, negative = inhibition: at the top concentration.
Chain of Lysine-specific demethylase 5B (Homo sapiens) (Q9UGL1 whole entry, looked up): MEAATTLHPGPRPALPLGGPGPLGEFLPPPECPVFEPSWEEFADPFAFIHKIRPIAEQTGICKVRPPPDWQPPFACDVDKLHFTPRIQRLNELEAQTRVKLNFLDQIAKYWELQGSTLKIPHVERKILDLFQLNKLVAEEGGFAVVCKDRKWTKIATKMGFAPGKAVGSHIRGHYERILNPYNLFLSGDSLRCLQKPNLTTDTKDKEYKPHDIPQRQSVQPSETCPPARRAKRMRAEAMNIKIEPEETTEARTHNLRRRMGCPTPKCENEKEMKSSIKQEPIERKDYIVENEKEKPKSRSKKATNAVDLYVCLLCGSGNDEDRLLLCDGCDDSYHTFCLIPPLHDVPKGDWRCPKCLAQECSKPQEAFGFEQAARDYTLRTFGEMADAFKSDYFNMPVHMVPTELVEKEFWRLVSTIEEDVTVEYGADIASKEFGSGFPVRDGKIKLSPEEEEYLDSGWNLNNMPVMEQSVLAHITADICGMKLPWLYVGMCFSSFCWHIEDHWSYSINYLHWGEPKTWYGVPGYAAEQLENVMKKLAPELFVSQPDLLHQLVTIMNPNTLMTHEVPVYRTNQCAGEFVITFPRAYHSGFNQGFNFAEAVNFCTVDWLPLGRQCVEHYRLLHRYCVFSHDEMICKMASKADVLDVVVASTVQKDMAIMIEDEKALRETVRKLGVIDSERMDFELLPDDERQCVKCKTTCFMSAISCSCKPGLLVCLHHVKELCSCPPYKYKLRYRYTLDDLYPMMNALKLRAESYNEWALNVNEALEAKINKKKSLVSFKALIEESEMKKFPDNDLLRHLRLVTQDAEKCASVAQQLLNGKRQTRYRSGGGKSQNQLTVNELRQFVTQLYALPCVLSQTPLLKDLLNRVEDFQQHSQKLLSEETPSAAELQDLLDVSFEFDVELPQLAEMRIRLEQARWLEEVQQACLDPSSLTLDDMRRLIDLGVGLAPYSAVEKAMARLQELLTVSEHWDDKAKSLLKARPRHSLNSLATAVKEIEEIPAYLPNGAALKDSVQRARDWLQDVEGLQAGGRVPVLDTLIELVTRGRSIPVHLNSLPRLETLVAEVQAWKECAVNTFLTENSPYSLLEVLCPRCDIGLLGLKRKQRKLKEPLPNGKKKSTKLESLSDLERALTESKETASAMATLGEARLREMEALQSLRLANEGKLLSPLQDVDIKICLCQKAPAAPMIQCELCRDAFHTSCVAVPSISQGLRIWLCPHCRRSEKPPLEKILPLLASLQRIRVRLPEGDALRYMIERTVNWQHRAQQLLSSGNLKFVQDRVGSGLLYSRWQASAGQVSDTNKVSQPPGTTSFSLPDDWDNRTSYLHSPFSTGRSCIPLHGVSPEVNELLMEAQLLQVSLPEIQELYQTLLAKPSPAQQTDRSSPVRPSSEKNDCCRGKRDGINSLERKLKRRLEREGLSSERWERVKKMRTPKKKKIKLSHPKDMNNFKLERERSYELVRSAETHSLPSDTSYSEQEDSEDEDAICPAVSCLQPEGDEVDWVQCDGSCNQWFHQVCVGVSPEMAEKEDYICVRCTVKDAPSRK
Description: Assay Submitter (PI): Qin Yan, Ph.D. (Yale University) and Xiaodong Cheng, Ph.D. (MD Anderson)
This project was funded as part of the NCI NEXT Program and Chemical Biology Consortium (CBC)
The histone demethylases, KDM5A and KDM5B catalyze the demethylation of lysine 4 on histone H3 (H3K4me3/2). They
are overexpressed in a variety of cancers and have been implicated in cancer cell growth, metastasis, drug resistance, and tumor growth. KDM5A is amplified and overexpressed in breast and gastric cancer; and is translocated in leukemia. While KDM5B is highly expressed in human mammary tumors and breast cancer cell lines, but not in normal adult breast tissue. Moreover, knockdown of KDM5B leads to upregulation of tumor suppressor genes, including BRCA1. The goal of this project is to employ qHTS to identify selective small molecule inhibitors of KDM5A/B demethylase activity to better understand the role of KDM5 in cancer and to develop novel therapies.
We employed an FDH-coupled assay previously reported by Sakurai et al. to monitor in vitro KDM5 demethylase activity. Compounds showing dose response inhibition are re-acquired, validated, and tested for non-specific interference with the formaldehyde dehydrogenase (FDH) counterscreen. True inhibitors are validated using an AlphaLisa secondary screen, which employs an H3K4(me2-1)-specific antibody to monitor demethylation of a biotin-tagged H3K4(me3) peptide substrate. Inhibitors are profiled against KDM4A and KDM6A AlphaLisa counterscreens to determine level of demethylase specificity; and against the TruHits counterscreen to eliminate non-specific inhibitory activity on the AlphaLISA detection method. Selective inhibitors identified from the primary and secondary screening are tested in cells using immunofluorescence to monitor global H3K4 tri-methylation as a measure of KDM5A/B inhibition. This assay is run against the NCGC Lopac collection of about 1,200 compounds to evaluate its amenability to quantitative High Throughput Screening (qHTS) platform.
Early Translation Branch (ETB)
National Center for Advancing Translational Sciences (NCATS), Rockville, MD
National Institute of Health (NIH), Bethesda, Maryland
[1] Sakurai, M et al. A miniaturized screen for inhibitors of Jumonji histone demethylases. Mol Biosyst. 2010 Feb;6(2):357-64. doi: 10.1039/b912993f. Epub 2009 Oct 8.
1536-well Black, solid bottom, medium binding assay plate is purchased from Greiner Bio-one. The enzymes (KDM5B) and substrate (H3K4me3/2) are provided by the principal investigators. The buffer for this assay is composed of 50mM HEPES at pH 7.5 with 0.01% Tween-20.
FDH coupled qHTS protocol:
Three microliter enzyme mix (buffer + 200nM KDM5BDeltaAP final concentration) is dispensed into the assay plate using the BioRAPTR Flying Reagent Dispenser (FRD; Beckton-Dickenson). Compound (at various final concentration) and control solution is pin transferred to the assay plate using the Kalypsys 1536-pin tool apparatus. The assay plate is incubated for 10 min at room temperature followed by addition of 1uL substrate mix (buffer + 100uM ascorbic acid, 50uM ferrous ammonium sulfate, 12.5uM H3K4Me3, 25uM a-ketoglutarate, 0.25 mM NAD+, 0.25 U/mL formaldehyde dehydrogenase using the FRD yielding a total reaction volume of 4 uL. Initial fluorescence (Read1) is detected using the PerkinElmer ViewLux plate reader equipped with 340 nm excitation and 450 nm emission filters. The final fluorescence (Read2) signal is obtained after 30 min of room temperature incubation. Delta RFU is calculated (Read2 - Read1) and is used to generated dose response curves
With `Nc1cc(Cl)c(NC2=NCCN2)c(Cl)c1` the “activity, negative = inhibition” value was -3.1% (inactive).
In the case of `CCCC1O[C@@H]2C[C@H]3[C@@H]4CCC5=CC(=O)C=C[C@]5(C)[C@H]4[C@@H](O)C[C@]3(C)[C@]2(C(=O)CO)O1` (stereo not given in full), the “activity, negative = inhibition” value was -6.26% (inactive).
For `C1CCc2nnnn2CC1`, the “activity, negative = inhibition” value was -1.08% (inactive).
For `CC1(C)CCC(NC(=O)[C@@H](N)CCC(=O)O)CC1`, the “activity, negative = inhibition” value was -4.01% (inactive).
With `CN1C2CCC1CC(OC(=O)c1c[nH]c3ccccc13)C2` (stereo not given) the “activity, negative = inhibition” value was -15.8% (inactive).
`CNCCC(Oc1ccccc1C)c1ccccc1` (stereo not given) was tested, and the “activity, negative = inhibition” value was -6.64% (inactive).
`CCCn1c(=O)[nH]c(=O)c2[nH]cnc21` was tested, and the “activity, negative = inhibition” value was 3.99% (inactive).
For `CNCCC=C1c2ccccc2CCc2ccccc21`, the “activity, negative = inhibition” value was -3.92% (inactive).
`N[C@@H](Cc1cnc[nH]1)C(=O)O` was tested, and the “activity, negative = inhibition” value was -4.93% (inactive).
In the case of `COc1cc2c(cc1O)CC[C@@H]1[C@@H]2CC[C@]2(C)[C@@H](O)CC[C@@H]12`, the “activity, negative = inhibition” value was 0.345% (inactive).
In the case of `N[C@H](CO)C(=O)O`, the “activity, negative = inhibition” value was -2.73% (inactive).
In the case of `O=C(O)c1cc2cc(Cc3cccnc3)ccc2o1`, the “activity, negative = inhibition” value was -12.6% (inactive).
`C[C@@H]1C(=O)NC2=Nc3cccc(Cl)c3CN21` was tested, and the “activity, negative = inhibition” value was 0.18% (inactive).
With `CC(C)COC(=O)OCN1C(=O)CN(CCN2CC(=O)N(COC(=O)OCC(C)C)C(=O)C2)CC1=O` the “activity, negative = inhibition” value was 0.974% (inactive).
For `CC[C@H](C)C(=O)O[C@H]1CCC=C2C=C[C@H](C)[C@H](CC[C@@H]3C[C@@H](O)CC(=O)O3)[C@H]21`, the “activity, negative = inhibition” value was -9.5% (inactive).
In the case of `COC(=O)[C@H]1[C@H]2C[C@H]3c4[nH]c5ccccc5c4CCN3C[C@H]2CC[C@@H]1O`, the “activity, negative = inhibition” value was -10.5% (inactive).
With `C[C@]12CC[C@@H]3c4ccc(O)cc4CC[C@H]3[C@@H]1CC[C@@H]2O` the “activity, negative = inhibition” value was -17.9% (inactive).
In the case of `O=C1CCC(c2ccc(-n3ccnc3)cc2)=NN1`, the “activity, negative = inhibition” value was 2.7% (inactive).
For `CC(=O)O[C@H]1C[C@@H]2CC[C@@H]3[C@H](CC[C@@]4(C)[C@H]3C[C@H]([N+]3(C)CCCCC3)[C@@H]4OC(C)=O)[C@@]2(C)C[C@@H]1[N+]1(C)CCCCC1`, the “activity, negative = inhibition” value was -0.992% (inactive).
`C[N+]1(CCCCC[N+]2(C)CCCC2)CCCC1` was tested, and the “activity, negative = inhibition” value was -10.3% (inactive).
